{"source": "ChEMBL document CHEMBL3988442", "about": "“University of Dundee, Small-Polar-MMV Screening Library” (2021)", "note": "Screen size: about 48,000 compounds; about 13,000 (27%) showed an effect of 50% or more. The list shows a part of the results."}
{"tested_on": "Wolbachia pipientis", "test": "Anti-Wolbachia Cell-Based Screen", "assay_type": "functional", "set-up": "scale not given: in the data most compounds retested in dose-response had high values", "conditions": "5 µM", "units": {"Percent Effect": "%"}}
{"smiles": "COCCCNC(=O)Nc1cc(-c2ccccc2C)nn1CCO", "Percent Effect": -5.534}
{"smiles": "CC(C)c1nc(COc2cccc3c2NC(=O)CO3)cs1", "Percent Effect": -10.7}
{"smiles": "Cc1c(NCc2ccccc2C#N)cccc1-n1cnnn1", "Percent Effect": 4.013}
{"smiles": "COc1ccc(CNc2ncc(-c3cc(C)no3)c(C(C)C)n2)cc1", "Percent Effect": 97.64}
{"smiles": "Cc1c(C(=O)OCC2CC(=O)N(c3ccccc3)C2)cnn1C(C)C", "note": "(centres undefined)", "Percent Effect": 4.999}
{"smiles": "CN(CCCc1cc(-c2cccc(F)c2)n[nH]1)C(=O)Cn1cncn1", "Percent Effect": -5.082}
{"smiles": "COc1cc(C(=O)N2CCC(Nc3cccnc3)CC2)ccc1C", "Percent Effect": 66.95}
{"smiles": "COc1cc(N2CCCC3(CCN(c4cccnc4)C3=O)C2)ncn1.O=C(O)C(F)(F)F", "note": "(centres undefined)", "Percent Effect": -87.96}
{"smiles": "CC1(C)CN(C(=O)Nc2cc(C(F)(F)F)c[nH]c2=O)CCO1", "Percent Effect": 99.91}
{"smiles": "CCOC(=O)N1CC2(CCNCC2)c2cc(Cl)ccc21.Cl", "Percent Effect": 107.5}
{"smiles": "CCOC1CCN(C(=O)c2cnn(-c3ccccc3Cl)c2)CC1", "Percent Effect": -5.801}
{"smiles": "O=C(O)Cc1nc2nccc(-c3ccc(F)cc3)n2n1", "Percent Effect": 127}
{"smiles": "CCCn1nc2c(cc1=O)CN(Cc1ccccn1)CC2", "Percent Effect": -24.61}
{"smiles": "O=C(O)C(F)(F)F.O=C(c1cccc(F)c1)N1CC[C@H]2[C@H]1CCN2CC1CCOCC1", "Percent Effect": -10.34}
{"smiles": "Cc1cc(NC(=O)N2CCCC(CO)C2)nn1-c1ccccc1Cl", "note": "(centres undefined)", "Percent Effect": 6.236}
{"smiles": "Cc1ccc(NCCNC(=O)C2Cc3cc(C)c(C)cc3O2)nn1", "note": "(centres undefined)", "Percent Effect": -19.52}
{"smiles": "O=C(NS(=O)(=O)c1ccccc1Cl)c1cccc2c1OCCO2", "Percent Effect": -4.478}
{"smiles": "COc1ccccc1CCc1nc(CC2CCN(C)CC2)no1", "Percent Effect": 0.6251}
{"smiles": "CCCn1nnnc1CN(C)C(C)c1ccc(C)cc1", "note": "(centres undefined)", "Percent Effect": 0.6006}
{"smiles": "CC(O)CN(CC(=O)NC1CCCCC1)c1ccccc1", "note": "(centres undefined)", "Percent Effect": -11.54}
{"smiles": "Cc1noc([C@H]2C[C@H]3OCC[C@H]3N(C3CCC3)C2)n1.O=C(O)C(F)(F)F", "Percent Effect": 110.4}
{"smiles": "O=C(NCCC1CN(Cc2c[nH]cn2)CCO1)c1ccccc1O", "note": "(centres undefined)", "Percent Effect": -1.985}
{"smiles": "COCCN1CCN(C(=O)c2ccc(C)cc2F)[C@H]2CS(=O)(=O)C[C@H]21", "Percent Effect": 8.657}
{"smiles": "CN(C)C(CNC(=O)NCc1ccco1)c1cccs1", "note": "(centres undefined)", "Percent Effect": 6.587}
{"smiles": "CC(C)(O)CSCCNC(=O)c1ccc(F)cc1Cl", "Percent Effect": -9.614}
{"smiles": "CC(C)NC(=O)COc1ccc(-c2nc(C(C)C)no2)cc1", "Percent Effect": 114.1}
{"smiles": "CCc1ccc(C(=O)N2CCCC2c2c(C)nn(C)c2OC)o1", "note": "(centres undefined)", "Percent Effect": 54.64}
{"smiles": "Cc1csc(CN(C)C2CCN(c3sccc3C#N)C2=O)n1", "note": "(centres undefined)", "Percent Effect": 9.47}
{"smiles": "CC(CN1CCCC1)C(=O)NCC1CCN(c2cnn(C)c(=O)c2)CC1", "note": "(centres undefined)", "Percent Effect": -3.002}
{"smiles": "NCc1cn(-c2ccccc2C(=O)NCc2cccc(Cl)c2)cn1", "Percent Effect": -5.254}
{"smiles": "COc1ccc(CN2C[C@@H]3CC[C@H](C2)N(Cc2snnc2C)C3)cc1", "Percent Effect": -1.178}
{"smiles": "CC(C)N1CCC(N2CCN(C3CCC3)CC2CCO)CC1", "note": "(centres undefined)", "Percent Effect": 3.855}
{"smiles": "COc1cccc(C(=O)NS(=O)(=O)c2cccc(C#N)c2)c1OC", "Percent Effect": -1.089}
{"smiles": "CCn1cc(CN2CCCN(C(=O)CCc3cnn(C)c3)CC2)cn1", "Percent Effect": 103.4}
{"smiles": "Cc1c(Cl)c(C(=O)N2CC(c3cccnc3)C2)nn1C", "Percent Effect": 11}
{"smiles": "COCC(=O)NCCc1ccc(I)s1", "Percent Effect": -6.07}
{"smiles": "COCC1Cn2nnc(-c3cnn(C)c3)c2CN1Cc1cccs1.O=C(O)C(F)(F)F", "note": "(centres undefined)", "Percent Effect": 105.4}
{"smiles": "CCc1cnc(N2CC[C@H]3[C@@H]2CCC(=O)N3c2cccnc2)nc1.O=C(O)C(F)(F)F.O=C(O)C(F)(F)F", "Percent Effect": 93.01}
{"smiles": "CCNc1cc2c(nn1)CCN(C(=O)c1ccnc(N(C)C)c1)C2", "Percent Effect": -3.48}
{"smiles": "CC(C)Cc1nc(CN(C)CCOc2ccccc2F)no1", "Percent Effect": 2.804}
{"smiles": "O=C(C1CNCCO1)N1CCCC(c2ccccc2)(c2ccccc2)C1", "note": "(centres undefined)", "Percent Effect": -4.785}
{"smiles": "Cc1c2ncn(CC(=O)c3ccccc3)c(=O)c2nn1C", "Percent Effect": 11.22}
{"smiles": "CC(C)S(=O)(=O)NC(=O)c1cc(-c2cccc(Cl)c2)no1", "Percent Effect": -50.72}
{"smiles": "CCc1ncc2c(n1)CN(Cc1cn3ccsc3n1)CC2", "Percent Effect": 20.43}
{"smiles": "Cc1nccn1-c1ccc(C(C)NCc2cccn2C)cc1", "note": "(centres undefined)", "Percent Effect": -7.942}
{"smiles": "Cc1csc(N2CCN(CC(=O)Nc3cccnc3)CC2C)n1", "note": "(centres undefined)", "Percent Effect": 114.5}
{"smiles": "Cc1ccccc1CS(=O)(=O)NCCCN1CCCCC1", "Percent Effect": -4.018}
{"smiles": "CCc1csc(C2CCCN(C(=O)c3ccc4c(c3)OCO4)C2)n1", "note": "(centres undefined)", "Percent Effect": -10.1}
{"smiles": "Cc1nsc(NC(=O)NC2(CN3CCOCC3)CCCC2)n1", "Percent Effect": -3.665}
